This is part of a sample that, as a whole, favours compounds with a hit. Of some 79,000 tested, about 15% had one in any assay. Values without a mark were called inactive. Cut-off read from the data, not from the text of the source: active = growth inhibition above about 70%; inactive = the rest.
Experiment: NCI Yeast Anticancer Drug Screen. Data for the sgs1 mgt1 strain (AID 161);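 note: 0% = growth of cultures given vehicle only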
Conditions: S. cerevisiae sgs1 mgt1 strain, at 50.0 µM, hits give high values
How it was run: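 Percent growth inhibition was derived by comparing compound-exposed mutant yeast with vehicle-exposed cultures. The strain carries alterations in DNA damage repair.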

Question: Which growth inhibition does the source give for `CC(=O)/C=C/N(C)c1ccc(O)cc1` here?
Answer: -6.45%

Question: With `CCNC(=O)c1cc2ccccc2cc1O` as the molecule, how does the growth inhibition read?
Answer: -6.5%

Question: For `Cc1ccc(S(=O)(=O)OCC2CCC(COS(=O)(=O)c3ccc(C)cc3)O2)cc1` (stereo not drawn), which growth inhibition is on record?
Answer: -4.85%

Question: For `O=C1CC(CC(=O)c2ccc(Br)cc2)C(=O)/C1=C(/O)c1ccc(Br)cc1` (stereo not drawn), which growth inhibition is on record?
Answer: 36.8%

Question: For `OC1(Cl)c2cccc3cccc(c23)C1(O)Cl` (stereo not drawn), which growth inhibition is on record?
Answer: 2.6%

Question: Which growth inhibition does the source give for `O=C(NC1C2CC3CC(C2)CC1C3)c1cc(/C=C/c2ccccc2)[nH]c(=S)n1` (stereo not drawn) here?
Answer: 13.1%

Question: Which growth inhibition does the source give for `Nc1nc2c(c(=O)[nH]1)CN(c1ccc(S(N)(=O)=O)cc1)CN2` here?
Answer: 0.5%

Question: With `COc1cc(OC)cc(C(=O)NN)c1` as the molecule, how does the growth inhibition read?
Answer: 5.1%

Question: Which growth inhibition does the source give for `COc1ccc(C2=C(c3ccccc3)C(C)(C)Oc3ccc4ccccc4c32)cc1` here?
Answer: -5.9%

Question: For `O=C(CN1CCCCC1)NC(=O)N/N=C\c1ccco1`, which growth inhibition is on record?
Answer: 6.1%

Question: For `O=C(c1cccs1)c1ccc2ccccc2c1C(=O)O`, which growth inhibition is on record?
Answer: -0.85%

Question: With `CC1(C)OCC(C2OC3OC(C)(C)OC3C2OP(=O)(N2CC2)N2CC2)O1` (stereo not drawn) as the molecule, how does the growth inhibition read?
Answer: -38.9%

Question: For `COC(=O)C1CCC(=O)N1CN(C(C)=O)c1ccccc1` (stereo not drawn), which growth inhibition is on record?
Answer: -14.1%

Question: With `O=C1C2=Cc3ccccc3OC2(O)Oc2ccc(O)cc21` (stereo not drawn) as the molecule, how does the growth inhibition read?
Answer: -6.05%

Question: With `O=S(=O)(Cc1ccccc1)C(I)c1ccccc1` (stereo not drawn) as the molecule, how does the growth inhibition read?
Answer: 65.5%

Question: With `O=c1[nH]c2cc(Cl)ccc2c2cc(Cl)ccc12` as the molecule, how does the growth inhibition read?
Answer: 16.6%

Question: Which growth inhibition does the source give for `CCOC(=O)C(CN)c1ccccc1` (stereo not drawn) here?
Answer: 8.1%

Question: With `O=[N+]([O-])c1c(Nc2ccccc2)ncnc1Nc1ccccc1` as the molecule, how does the growth inhibition read?
Answer: -9.6%

Question: With `COC(C)C(NC(=O)C1CCCN1C)C1OC(SCCOC(=O)c2ccccc2O)C(O)C(O)C1O` (stereo not drawn) as the molecule, how does the growth inhibition read?
Answer: -13.6%

Question: With `CCCCOC(=O)NC(=O)c1cn(CCCOC(=O)CCCCCCCCC(=O)OCCCn2cc(C(=O)NC(=O)OCCCC)c(=O)[nH]c2=O)c(=O)[nH]c1=O` as the molecule, how does the growth inhibition read?
Answer: -32.8%

Question: For `O=[N+]([O-])c1ccc(NN=C2CCCCCC2)c([N+](=O)[O-])c1`, which growth inhibition is on record?
Answer: 8.3%

Question: Which growth inhibition does the source give for `CN(C)c1ccc(/C=C/C=C(/C#N)c2ccccc2)cc1` here?
Answer: 2.9%

Question: Which growth inhibition does the source give for `O=C(NCCN1CCCC1)Nc1ccccc1Cl` here?
Answer: -0.8%

— PubChem BioAssay (NCI)
